For 14 compounds, outcome and AC50 results are on record in PubChem BioAssay (EPA / NIEHS).

Molecules are shown by their SMILES. Records with an inconclusive call do not appear. The source made the active and inactive calls. How the source made its calls, unless noted: active means hit-call score of the fitted dose curve at least 0.9, where 1 is the maximum; inconclusive means response in the unintended direction; inactive means score below 0.9.

Test [1] addresses Nucleoli Translocation, AR (gene 367) (UniProt P10275). Nature of the test: UPITT_HCI_U2OS_AR_TIF2_Nucleoli_Antagonist: University of Pittsburgh U2OS Androgen Receptor-Transcriptional Intermediary Factor 2 (AR-TIF2) Antagonism High Content Imaging Assay for Nucleoli Translocation (AID 2283997). Put shortly: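 Measured quantity was AR-RFP fluorescence localized to nucleoli in engineered U2OS cells also bearing TIF2-GFP, acquired on automated high-content imagers. Primary testing used 20 uM compound; actives were confirmed in triplicate wells.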

Test [2] shares this target. Nature of the test: UPITT_HCI_U2OS_AR_TIF2_Nucleoli_Agonist: University of Pittsburgh U2OS Androgen Receptor-Transcriptional Intermediary Factor 2 (AR-TIF2) Agonism High Content Imaging Assay for Nucleoli Translocation (AID 2283998). Put shortly: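 Nucleolar translocation of AR-RFP, with TIF2-GFP coexpressed in human osteosarcoma U2OS, imaged by high-content fluorescence. Compounds tested singly at 20 uM final, confirmed in triplicate, then titrated 0.195–50 uM final; gain-of-signal relative to DMSO.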

Test [3] can be described thus: CEETOX_H295R_PROG_noMTC: CeeTox H295R High-throughput Steroidogenesis Assay for Progesterone (PROG), maximum tolerated concentration (MTC) filtered results only (AID 2283920; active means hit-call score of the fitted dose curve at least 0.9, where 1 is the maximum; inactive means score below 0.9). Conditions: actives raise or lower the signal. Put shortly:
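H295R cells; forskolin 10 uM x 48 h prestim; test cpd 48 h, 0.1% DMSO final; media progesterone via LC-MS/MS; bidirectional fit vs DMSO; no MTT-based MTC filter applied.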

The next test concerns DIO1 (gene 1733). Nature of the test: CCTE_GLTED_hDIO1: CCTE's human Deiodinase 1 (DIO1) Inhibition Assay, Great Lakes Toxicology and Ecology Division (GLTED) Lab (AID 2283987).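 Further: isolated human DIO1 enzyme in a cell-free setup rather than cells; enzyme activity read as free iodide liberated from substrate via Sandell-Kolthoff colorimetry.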 Put shortly:
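Inhibition read as reduced iodide release: after 3 h of human DIO1 with chemical, free iodide is quantified colorimetrically (Sandell-Kolthoff cerium/arsenic reaction). Triplicate plates, DMSO baseline.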

Test [4] addresses Thyroid hormone receptor alpha (Rattus norvegicus) + Thyroid hormone receptor beta (Rattus norvegicus) (UniProt P18113+P63059). Nature of the test: TOX21_TR_LUC_GH3_Agonist_Followup: Tox21 GH3 Thyroid Hormone Receptor Agonism Luciferase Follow-Up Assay (AID 2283939). Put shortly:
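Rat GH3 cells (1,500/well) in serum-free assay medium, treated with 15-point series, 92 uM to 5 nM final, for 24 h at 37C. Luciferase via ONE-Glo luminescence; gain of signal fitted against DMSO, T3 positive control.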

The target in the next test is THRA (gene 7067) (UniProt P10827). Description: TOX21_TRA_COA_Agonist_Followup_ratio: Tox21 Thyroid Hormone Receptor alpha Agonism through Coactivator Recruitment Follow-Up Assay, Ratio (AID 2283948; active means hit-call score of the fitted dose curve at least 0.9, where 1 is the maximum; inactive means score below 0.9). Put shortly: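 Cell-free TR-FRET coactivator recruitment: GST-tagged TRα LBD (2.5 nM) with 0.10% BSA was incubated with compound, then fluorescein-SRC-2 peptide (200 nM) and Tb-anti-GST antibody (2 nM) added. 520:495 nm ratio normalized to DMSO (0%) and T3 (100%).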

The target of test [5] is THRB (gene 7068) (UniProt P10828). Nature of the test: TOX21_TRB_BLA_Agonist_Followup_ratio: Tox21 Thyroid Hormone Receptor beta Agonism Beta-lactamase (BLA) Follow-Up Assay, Ratio (AID 2283954). Put shortly:
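Human TRβ LBD–GAL4 DBD fusion in GeneBLAzer UAS-bla HEK293T cells; 11 concentrations in triplicate, 18 h at 37°C/5% CO2, T3 as agonist control. CCF4-AM substrate 2 h at room temperature; 460:530 nm ratio fitted for gain of signal versus DMSO.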

The target is the same in test [6]. Description: TOX21_TRB_COA_Agonist_Followup_ratio: Tox21 Thyroid Hormone Receptor beta Agonism through Coactivator Recruitment Follow-Up Assay, Ratio (AID 2283963; active means hit-call score of the fitted dose curve at least 0.9, where 1 is the maximum; inactive means score below 0.9). Put shortly:
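Agonism is measured as coactivator recruitment in a purified-protein TR-FRET format, using GST-TRβ LBD at 5.0 nM, fluorescein-SRC-2 peptide at 200 nM and Tb-labeled anti-GST antibody at 2 nM. Values are 520:495 nm ratios relative to DMSO (0%) and T3 (100%).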

The target of test [7] is Retinoic acid receptor RXR-alpha (Homo sapiens) (UniProt P19793). Description: TOX21_TR_RXR_BLA_Agonist_Followup_ratio: Tox21 Thyroid Hormone Receptor beta Retinoid X Receptor alpha (RXRa) Agonism Beta-lactamase (BLA) Follow-Up Assay, Ratio (AID 2283968). Put shortly: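 This follow-up tests whether responses seen in the TR GH3 luciferase agonist screen are specific, using a GAL4-driven beta-lactamase reporter for RXRa in HEK293T cells. Compound exposure lasts 16 h; signal is the cleaved/uncleaved substrate ratio.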

Test [8] is described as follows: TOX21_TR_RXR_BLA_Agonist_Followup_viability: Viability Assessment in the Tox21 Thyroid Hormone Receptor beta Retinoid X Receptor alpha (RXRa) Agonism Beta-lactamase (BLA) Follow-Up Assay (AID 2283970). Put shortly: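 In qHTS format, RXRa-bla HEK293T cells (2,500/well) received compound for 16h. ATP content was then measured with CellTiter-Glo, and responses were fitted bidirectionally relative to DMSO controls.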

For test [9], the target named is PGR (gene 5241) (UniProt P06401). Description: TOX21_PR_BLA_Followup_Agonist_ratio: Tox21 HEK293 Progesterone Receptor (PR) Agonism Beta-lactamase Follow-Up Assay, Ratio (AID 2283933). Put shortly: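 Agonist-mode follow-up in HEK293T cells carrying a UAS-driven beta-lactamase reporter, grown in 2% charcoal-stripped serum. Compounds act for 16 hr; activity is the ch2/ch1 cleavage ratio, with same-well CellTiter-Glo viability run in parallel.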

Test [10] shares this target. Description: TOX21_PR_BLA_Followup_Antagonist_ratio: Tox21 HEK293 Progesterone Receptor (PR) Antagonism Beta-lactamase Follow-Up Assay, Ratio (AID 2283934).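 Further: PR-UAS-bla HEK293T cells stimulated with 1 nM R5020 agonist for 16 hr.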 Put shortly:
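Antagonist mode used 1 nM R5020 (final) as agonist on a beta-lactamase reporter line in HEK293T cells. Activity was taken from the substrate cleavage ratio after 16 hr exposure.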

Test [11] in a line: TOX21_PR_BLA_Followup_Agonist_viability: Viability Assessment in the Tox21 HEK293 Progesterone Receptor (PR) Agonism Beta-lactamase Follow-Up Assay (AID 2283935).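 Further: signal loss means lower viability so actives are cytotoxic.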 Put shortly:
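Multiplexed viability counter-screen: ATP-coupled luciferase signal measured after 30 min at room temperature, following 16 hr compound treatment of PR-UAS-bla HEK293T cells grown in charcoal-stripped serum.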

Test [12] is described as follows: TOX21_PR_BLA_Followup_Antagonist_viability: Viability Assessment in the Tox21 HEK293 Progesterone Receptor (PR) Antagonism Beta-lactamase Follow-Up Assay (AID 2283936).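 Further: hits lower the luminescence signal meaning cytotoxicity.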 Put shortly:
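PR-UAS-bla HEK293T cells (3,000/well, 2% charcoal-stripped FBS) given compound plus R5020 agonist, 16 h at 37C. CellTiter-Glo added after bla read, 30 min at room temperature; luminescence loss indicates cytotoxicity.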

The target in test [13] is PGR (gene 5241) (UniProt P06401). Nature of the test: TOX21_PR_LUC_Followup_Agonist: Tox21 HEK293 Progesterone Receptor (PR) Agonism Luciferase Follow-Up Assay (AID 2283937; active means hit-call score of the fitted dose curve at least 0.9, where 1 is the maximum; inactive means score below 0.9). Put shortly: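 Agonist mode: reporter cells carrying PR-A and luciferase are treated 16 h with test compounds at 37C. Luciferase induction is measured by luminescence and fitted upward against DMSO.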

For test [14] the target is unchanged. Description: TOX21_PR_LUC_Followup_Antagonist: Tox21 HEK293 Progesterone Receptor (PR) Antagonism Luciferase Follow-Up Assay (AID 2283938).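 Further: curve fitted upward as signal gain over DMSO baseline despite antagonist label.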 Put shortly: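 Luminescence from ONE-Glo was measured 30 min after reagent addition, following 16 h exposure of HEK293-PR-A-luc cells (3,000/well, plated 5 h earlier) to DMSO-dissolved compounds at 37C; DMSO served as baseline.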

Test [15] can be described thus: TOX21_PR_LUC_Followup_Antagonist_viability: Viability Assessment in the Tox21 HEK293 Progesterone Receptor (PR) Antagonism Luciferase Follow-Up Assay (AID 2283940). Put shortly:
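Cellular ATP, measured with luciferase-coupled CellTiter-Glo, served as the viability endpoint after HEK293-PR-A-luc cells were exposed to test compounds for 16 h at 37C.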

Test [16] is described as follows: TOX21_PR_LUC_Followup_Agonist_viability: Viability Assessment in the Tox21 HEK293 Progesterone Receptor (PR) Agonism Luciferase Follow-Up Assay (AID 2283941).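 Further: loss of signal means cytotoxicity so actives lower viability.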 Put shortly:
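Luminescent ATP quantitation (CellTiter-Glo) serves as the read-out; a drop flags cytotoxic compounds. Cells are HEK293-PR-A-luc grown in 10% charcoal-stripped FBS, plated 3,000/well, and exposed to compound for 16 h.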

Sequence of Nucleoli Translocation, AR (gene 367) (P10275 whole entry, looked up): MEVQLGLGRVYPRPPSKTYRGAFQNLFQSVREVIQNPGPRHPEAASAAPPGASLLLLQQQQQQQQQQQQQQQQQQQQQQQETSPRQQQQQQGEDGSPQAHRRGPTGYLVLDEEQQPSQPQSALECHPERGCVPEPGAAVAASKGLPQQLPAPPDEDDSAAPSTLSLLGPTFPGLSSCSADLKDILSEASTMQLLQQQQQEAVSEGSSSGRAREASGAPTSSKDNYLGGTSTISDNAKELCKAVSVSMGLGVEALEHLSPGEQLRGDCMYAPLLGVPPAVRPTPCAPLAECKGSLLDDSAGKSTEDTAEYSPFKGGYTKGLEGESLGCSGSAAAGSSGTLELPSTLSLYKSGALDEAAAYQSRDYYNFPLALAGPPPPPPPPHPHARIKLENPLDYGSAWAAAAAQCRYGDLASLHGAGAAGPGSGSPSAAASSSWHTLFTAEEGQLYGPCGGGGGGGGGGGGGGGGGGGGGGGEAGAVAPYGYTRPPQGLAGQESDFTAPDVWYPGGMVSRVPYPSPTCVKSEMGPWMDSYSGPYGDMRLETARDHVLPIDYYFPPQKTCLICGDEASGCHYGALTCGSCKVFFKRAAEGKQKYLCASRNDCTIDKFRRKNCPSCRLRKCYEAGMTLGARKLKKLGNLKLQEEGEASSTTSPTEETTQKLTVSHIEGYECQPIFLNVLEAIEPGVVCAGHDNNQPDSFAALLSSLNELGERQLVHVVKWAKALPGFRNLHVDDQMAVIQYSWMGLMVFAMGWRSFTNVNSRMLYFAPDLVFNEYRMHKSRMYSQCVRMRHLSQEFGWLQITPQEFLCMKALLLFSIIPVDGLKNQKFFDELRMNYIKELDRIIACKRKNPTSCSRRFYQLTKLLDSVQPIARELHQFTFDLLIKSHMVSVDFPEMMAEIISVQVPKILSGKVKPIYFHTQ
Sequence of PGR (gene 5241) (P06401 whole entry, looked up): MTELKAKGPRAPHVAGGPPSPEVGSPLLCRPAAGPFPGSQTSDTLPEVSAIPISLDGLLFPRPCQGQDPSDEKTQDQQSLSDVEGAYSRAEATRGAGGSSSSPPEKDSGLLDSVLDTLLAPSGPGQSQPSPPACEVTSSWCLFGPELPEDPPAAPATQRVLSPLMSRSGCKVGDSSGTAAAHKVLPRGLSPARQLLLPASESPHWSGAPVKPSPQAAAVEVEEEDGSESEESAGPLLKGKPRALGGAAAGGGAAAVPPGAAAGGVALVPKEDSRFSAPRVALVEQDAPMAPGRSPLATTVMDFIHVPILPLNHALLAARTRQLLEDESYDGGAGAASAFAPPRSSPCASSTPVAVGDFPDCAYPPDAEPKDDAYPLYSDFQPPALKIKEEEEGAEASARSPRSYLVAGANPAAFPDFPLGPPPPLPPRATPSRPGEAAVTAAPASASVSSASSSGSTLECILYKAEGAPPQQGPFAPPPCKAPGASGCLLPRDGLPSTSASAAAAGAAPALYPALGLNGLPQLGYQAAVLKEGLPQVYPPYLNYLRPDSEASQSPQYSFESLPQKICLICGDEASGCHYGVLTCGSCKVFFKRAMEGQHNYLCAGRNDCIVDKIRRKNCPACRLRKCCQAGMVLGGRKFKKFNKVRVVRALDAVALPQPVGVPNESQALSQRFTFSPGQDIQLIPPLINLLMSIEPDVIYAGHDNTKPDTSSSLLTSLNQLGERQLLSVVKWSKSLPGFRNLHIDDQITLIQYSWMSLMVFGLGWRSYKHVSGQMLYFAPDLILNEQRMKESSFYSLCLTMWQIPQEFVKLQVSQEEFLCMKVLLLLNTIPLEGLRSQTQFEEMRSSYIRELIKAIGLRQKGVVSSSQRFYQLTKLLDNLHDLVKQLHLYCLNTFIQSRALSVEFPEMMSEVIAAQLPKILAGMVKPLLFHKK
Sequence of THRB (gene 7068) (P10828 whole entry, looked up, the tested form may be a part): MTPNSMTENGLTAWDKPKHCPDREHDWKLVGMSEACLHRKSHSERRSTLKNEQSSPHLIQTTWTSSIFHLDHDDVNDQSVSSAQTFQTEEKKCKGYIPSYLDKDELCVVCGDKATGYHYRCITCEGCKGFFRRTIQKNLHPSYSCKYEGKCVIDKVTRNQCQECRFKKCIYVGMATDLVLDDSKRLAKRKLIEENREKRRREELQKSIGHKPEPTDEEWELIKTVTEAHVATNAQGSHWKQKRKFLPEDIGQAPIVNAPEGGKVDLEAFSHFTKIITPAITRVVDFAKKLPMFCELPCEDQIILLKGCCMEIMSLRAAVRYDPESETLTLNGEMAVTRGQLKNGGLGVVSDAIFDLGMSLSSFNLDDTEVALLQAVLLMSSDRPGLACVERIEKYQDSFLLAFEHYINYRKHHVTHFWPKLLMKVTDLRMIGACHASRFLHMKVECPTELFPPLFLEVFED
Sequence of THRA (gene 7067) (P10827 whole entry, looked up, the tested form may be a part): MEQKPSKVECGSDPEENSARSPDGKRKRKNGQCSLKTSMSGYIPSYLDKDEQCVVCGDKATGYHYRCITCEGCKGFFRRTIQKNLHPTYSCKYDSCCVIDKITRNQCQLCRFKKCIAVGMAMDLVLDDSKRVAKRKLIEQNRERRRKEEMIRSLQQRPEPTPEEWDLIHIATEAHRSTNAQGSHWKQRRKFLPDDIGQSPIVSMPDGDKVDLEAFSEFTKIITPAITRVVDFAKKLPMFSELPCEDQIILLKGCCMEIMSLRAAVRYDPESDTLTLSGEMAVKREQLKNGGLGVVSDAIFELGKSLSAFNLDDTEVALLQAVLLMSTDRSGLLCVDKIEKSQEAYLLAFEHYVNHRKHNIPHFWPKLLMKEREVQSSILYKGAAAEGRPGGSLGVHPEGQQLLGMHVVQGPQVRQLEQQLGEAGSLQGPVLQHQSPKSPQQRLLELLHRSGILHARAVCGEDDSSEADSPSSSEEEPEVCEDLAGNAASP
Sequence of Retinoic acid receptor RXR-alpha (Homo sapiens) (P19793 whole entry, looked up, the tested form may be a part): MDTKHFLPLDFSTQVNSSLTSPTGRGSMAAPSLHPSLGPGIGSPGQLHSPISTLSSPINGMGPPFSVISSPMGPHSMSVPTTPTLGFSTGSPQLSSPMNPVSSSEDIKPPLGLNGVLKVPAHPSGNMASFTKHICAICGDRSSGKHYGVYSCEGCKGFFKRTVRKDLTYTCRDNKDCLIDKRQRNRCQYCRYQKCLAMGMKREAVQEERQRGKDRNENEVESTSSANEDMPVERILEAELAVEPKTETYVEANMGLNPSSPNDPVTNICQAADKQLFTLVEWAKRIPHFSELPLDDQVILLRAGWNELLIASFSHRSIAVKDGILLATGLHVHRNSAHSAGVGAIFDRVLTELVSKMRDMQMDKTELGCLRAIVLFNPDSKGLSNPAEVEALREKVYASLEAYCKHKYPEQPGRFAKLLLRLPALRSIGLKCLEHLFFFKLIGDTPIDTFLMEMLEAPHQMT
Sequence of Thyroid hormone receptor alpha (Rattus norvegicus) + Thyroid hormone receptor beta (Rattus norvegicus) (P63059 whole entry, looked up): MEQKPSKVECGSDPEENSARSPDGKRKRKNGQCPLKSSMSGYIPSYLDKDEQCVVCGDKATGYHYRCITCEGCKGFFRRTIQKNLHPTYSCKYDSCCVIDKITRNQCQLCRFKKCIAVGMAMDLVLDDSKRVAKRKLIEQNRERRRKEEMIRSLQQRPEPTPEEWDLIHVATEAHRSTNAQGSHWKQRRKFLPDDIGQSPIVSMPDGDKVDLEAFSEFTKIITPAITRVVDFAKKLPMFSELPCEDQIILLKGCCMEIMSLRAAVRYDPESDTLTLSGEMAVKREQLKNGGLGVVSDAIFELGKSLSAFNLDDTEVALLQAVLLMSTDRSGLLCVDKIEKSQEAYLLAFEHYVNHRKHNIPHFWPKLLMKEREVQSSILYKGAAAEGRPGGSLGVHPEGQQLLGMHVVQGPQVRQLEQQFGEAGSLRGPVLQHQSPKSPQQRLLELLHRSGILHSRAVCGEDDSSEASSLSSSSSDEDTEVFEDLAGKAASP
Sequence of Thyroid hormone receptor alpha (Rattus norvegicus) + Thyroid hormone receptor beta (Rattus norvegicus) (P18113 whole entry, looked up): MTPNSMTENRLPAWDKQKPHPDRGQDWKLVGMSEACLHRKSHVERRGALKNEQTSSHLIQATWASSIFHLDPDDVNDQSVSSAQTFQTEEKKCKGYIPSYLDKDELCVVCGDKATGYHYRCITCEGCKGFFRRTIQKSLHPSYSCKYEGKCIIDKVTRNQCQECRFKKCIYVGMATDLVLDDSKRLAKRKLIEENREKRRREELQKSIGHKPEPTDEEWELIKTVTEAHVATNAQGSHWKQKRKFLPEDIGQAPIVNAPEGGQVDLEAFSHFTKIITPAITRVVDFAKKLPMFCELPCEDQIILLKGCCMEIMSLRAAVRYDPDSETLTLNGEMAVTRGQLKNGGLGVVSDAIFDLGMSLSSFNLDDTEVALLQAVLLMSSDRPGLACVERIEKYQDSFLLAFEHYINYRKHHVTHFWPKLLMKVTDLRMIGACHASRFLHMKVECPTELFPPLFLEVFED

As to `CCCOCC(C)O` (stereo not given), the outcome in [1] and in test [2] was inactive.

Consider `CC1CC(OC(=O)c2ccccc2O)CC(C)(C)C1` (stereo not given), for which the outcome in [3] was inactive.

As for `CCCCCCCCCCCCCCCC(=O)OC[C@H](O)[C@H]1OC(=O)C(O)=C1O`, in the test on DIO1 (gene 1733), the AC50 is 89.6 µM (active). In addition, the result in test [1] and in test [2] was inactive.

Consider `CCCCCCCCCCCCCOS(=O)(=O)O`, for which the call in [1] was inactive.

`CCCCC[Si](OCC)(OCC)OCC`: the result in test [1] was inactive.

As for `Cc1cccc(C)c1[N+](=O)[O-]`, the outcome (in test [4]; in the test with THRA (gene 7067); in the test with THRB (gene 7068) [5]; with THRB (gene 7068) [6]; in test [7]; in [8]) was inactive.

For the compound `O=c1cc(-c2ccccc2)oc2cc(O)cc(O)c12`, the outcome (with PGR (gene 5241) [9]; in test [11]; in test [12]; with PGR (gene 5241) [14]; in [15]; in [16]) was inactive. The result in test [1] was inactive. Also, the AC50 in the test with PGR (gene 5241) [10] is 8.76 µM (active); in the test with PGR (gene 5241) [13], 31 µM (active).

On to `CCC/C=C/C=O`, for which the call in test [1] and in [2] was inactive.

`C#C[C@]1(O)CC[C@H]2[C@@H]3CCC4=Cc5oncc5C[C@]4(C)[C@H]3CC[C@@]21C`: the half-maximal activity concentration (AC50) in the test with PGR (gene 5241) [10] is 0.0919 µM (active). For the same compound, the compound was classed as inactive (in test [11]; in test [12]; with PGR (gene 5241) [14]; in test [15]; in test [16]).

`C[C@H]1C[C@@H]2[C@H]([C@@H](O)C[C@@]3(C)[C@H]2CC[C@]3(O)C(=O)CO)[C@@]2(C)C=CC(=O)C=C12`: the values for the AC50 with PGR (gene 5241) [9] and in the test with PGR (gene 5241) [13] were 58.7 µM (active) and 0.334 µM (active), respectively. Also, the outcome (with PGR (gene 5241) [10]; in test [11]; in [12]) was inactive.

For `CCCc1c(OCCCOc2ccc(OCC(=O)O)cc2)ccc(C(C)=O)c1O`, the outcome (with PGR (gene 5241) [9]; in test [11]; in [12]; in the test with PGR (gene 5241) [13]; in test [15]; in test [16]) was inactive. The AC50 with PGR (gene 5241) [10] is 31.5 µM (active); with PGR (gene 5241) [14], 63.6 µM (active).

Turning to `NCCCN1CCOCC1`, the result in test [1] and in [2] was inactive.

For the compound `c1ccc2c(c1)c1cccc3ccc4cccc2c4c31`, the result in test [1] and in [2] was inactive.

With `BrC1CCC(Br)C(Br)CCC(Br)C(Br)CCC1Br` (stereo not given), the AC50 in test [1] is 43.5 µM (active). Besides, the result in test [2] was inactive.
